Screening data from PubChem.
KDM5B inh: inhibitors of human KDM5B histone demethylase; KDM5B demethylase, FDH-coupled NADH fluorescence (FDH is formaldehyde dehydrogenase); AID 1347165; Q9UGL1; hit rate 2.6% among 220,000; Potency, µM (series often up to 57.7 µM), most hits filed as inhibitors; active = well fitted inhibition curve with a large enough effect; also: 0% is about no effect; nearly all actives have a fitted effect of over 70% in size
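Here, H3K4me3 peptide (12.5 µM in substrate mix) is demethylated by KDM5BΔAP, 200 nM final, after 10 min compound exposure. Formaldehyde product is coupled through FDH (0.25 U/mL in mix) to NADH fluorescence; 30-min ΔRFU feeds dose-response curves.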
* = called active by the depositor; i = inactive. Many of the other results were omitted from the sample, so hits are more common in it than they were. Potency is read from the fitted curve at half-maximal effect.

SMILES	KDM5B inh
CN(c1cc(=O)c2ccnc(-c3ccc(O)c(F)c3)c2o1)C1CCOCC1	31.6µM*
Cc1cc(C)nc(NC(N)=NCc2cccnc2)n1	i
Cc1cc(C(=O)NCC(=O)Nc2c(C)cccc2C)c2ccccc2n1	i
CN(C1CCOCC1)C1CCN(C(=O)c2ccccn2)CC1	i
Cc1ccc(Nc2nc(CSc3nnc4n3CCCCC4)cs2)cc1	i
Cc1ccc(-c2noc([C@@H]3Cc4nc[nH]c4CN3C(=O)c3ccc(F)cc3)n2)cc1	i
O=C(O)c1ccc(Sc2ccccc2C(=O)O)c([N+](=O)[O-])c1	i
Brc1ccccc1/C=N/N(c1ccccc1)c1ccccc1	i
CC(C)c1ccc(-c2nnn(C(C)C(=O)Nc3cccc(C#N)c3)n2)cc1 (centres undefined)	i
CN(C)c1nc(Oc2ccc(=O)n(C)n2)nc(N(C)C)n1	i
O=C(NN=C1CCCCC1)c1sc2ccccc2c1Cl	i
Cc1cc(Cl)ccc1OC(C)c1nc(-c2ccc(Br)o2)no1 (centres undefined)	i
Cc1cc(C(=O)N[C@H]2[C@H](O)[C@H](O)C[C@@H]2c2ccc(N3CCOCC3)nc2)nn1C	31.6µM*
COc1cc(-c2onc(C)c2C(=O)NCCSC)cc(OC)c1OC	31.6µM*
Cc1ccc(-c2noc(CNC(=O)c3ccccc3)n2)cc1	i
O=C(NCc1ccc(F)cc1)c1ccccc1-c1ccccc1	i
Cc1ccc(NC(=O)CN(C)CC(=O)NC2(C#N)CCCC2)cc1	i
CCOc1cc2nc(-c3ccc(OC)c(OC)c3)nc(N3CCC(C(N)=O)CC3)c2cc1OC	i
O=C(NCCc1ccc(Cl)cc1)c1nc(-c2ccc(F)cc2)c2ccccn12	25.1µM*
CC(=O)N1CCN(c2ccc(NC(=O)COc3c(C)cc(C)cc3Cl)cc2)CC1	i
O=C(CN1CCN(c2ccccn2)CC1)Nc1cccc(F)c1	i
CC(=O)Nc1ccccc1-c1nccc2c(=O)cc(N(C)C3CCOCC3)oc12	35.5µM*
COCCNC(=O)c1cc(-c2ccccc2Cl)nc2ccccc12	i
CCS(=O)(=O)N1CCC(Oc2ncccc2C(=O)N(C)C)C1 (centres undefined)	i
COCCNc1nnc(SCc2coc(-c3ccccc3)n2)s1	i
SMILES	KDM5B inh
O=C(CSc1nc2c(c(=O)n1CCc1ccccc1)SCC2)Nc1ccc(C(F)(F)F)cc1	i
CCS(=O)(=O)N1CCC(NC(=O)c2ccccc2C(=O)c2ccc(C)cc2)CC1	i
O=C(NCc1cccs1)C1CCN(c2nccn3nc(-c4ccc(F)cc4)cc23)CC1	i
c1ccc(CN2CCC[C@H]2c2nc(-c3ccnc(N4CCOCC4)c3)no2)nc1	28.2µM*
CC(=O)Nc1c(C)noc1/C=C\c1ccc(C)c(S(=O)(=O)Nc2cc(C)ccc2C)c1	i
Cc1ccc(-n2nc(N3CCN(C(=O)Nc4ccccc4C)CC3)ccc2=O)cc1C	i
CCCCCCC(=O)N/N=C/c1ccc(C(C)C)cc1	i
CC1CCN(C(=O)C2CCN(C(=O)c3ccc4ccccc4n3)CC2)CC1	i
Cc1cc(C)n2nc(C(=O)Nc3cc(F)ccc3C)nc2n1	i
CC(C)CNC(=O)c1cc2cc(N(C)S(=O)(=O)c3ccc(Cl)cc3)ccc2s1	i
CCOC(=O)C1(Cc2ccccc2F)CCCN(C(=O)c2ccc(-n3ccnc3)cc2)C1 (centres undefined)	i
O=c1c2nc(-c3ccc(F)cc3)ccc2ncn1Cc1ccccn1	31.6µM*
CCC(=O)Nc1ccc(C(=O)CSc2nnc(C3CC3)n2Cc2ccccc2)cc1	i
COc1ccc(-c2ocnc2C(=O)Nc2cc(Cl)ccc2C)cc1OC	i
Cc1ncoc1C(=O)NC1CCc2nnc(C3CC3)n2CC1 (centres undefined)	i
O=C(Cn1nc(N2CCCCC2)c2ccccc2c1=O)Nc1ccc2c(c1)OCCO2	i
O=C(NCc1cccnc1)c1nc(-c2ccc(F)cc2)c2ccccn12	28.2µM*
Cc1nn2c(NCCc3ncc[nH]3)cc(-c3ccccc3)nc2c1C	31.6µM*
CN1CCCC2(C1)CN(Cc1cccnc1)c1ccc(C(=O)NCc3cccs3)cc12 (centres undefined)	i
O=C(NC1CC1)c1ccc(NS(=O)(=O)c2ccccc2C(F)(F)F)cc1	i
COCCCNC(=O)Cc1csc2nc(C)c(-c3cc(C)n(-c4ccccc4F)n3)c(=O)n12	28.2µM*
NC(=O)C1(N)CCOCC1	i
Cc1ccc(-c2ncc(C(=O)NCCN3CCN(C)CC3)c(-c3ccncc3)n2)cc1	i
O=C(OCC1CC1(Cl)Cl)c1ccccc1C(=O)c1ccc(Cl)cc1 (centres undefined)	i
CC(=O)Nc1cccc(NC(=O)CS(=O)(=O)c2cn(CC(=O)N3CCOCC3)c3ccccc23)c1	i
SMILES	KDM5B inh
Cc1nn2c(c1-c1ccccc1OCc1ccccc1)N(C(=O)COc1ccccc1C(N)=O)CCC2	i
CCCn1nc(C(=O)OCCO)c2ccccc2c1=O	i
Cc1nc2cc(NC(=O)C(C)Oc3ccc(Cl)cc3Cl)ccc2o1 (centres undefined)	i
Cc1ccccc1C(=O)N1CCC(C(=O)NCC(F)(F)F)CC1	i
Cc1ccccc1CN1CCC(CN(Cc2cccnc2)C(=O)CN2CCOC2=O)CC1	i
CNC(=O)c1cc(-c2ccncc2)cc2c1OCCN2Cc1cccnc1	i
CCC(C)NC(=O)C1CCN(C(=O)C(C)(C)C)CC1 (centres undefined)	i
Cc1ccc(S(=O)(=O)Nc2ccccc2C(=O)NCc2cccnc2)cc1	i
COc1ccc(NC(=O)CCc2c(OC)nc3c(c(C)nn3-c3ccccc3)c2C)cc1	i
NC(=O)[C@@H]1CCCN1C(C(=O)O)c1cn(CCC(=O)O)c2cc(F)ccc12 (some centres undefined)	i
CSC1=N/C(=C\c2ccc(Cl)c(Cl)c2)C(=O)S1	i
c1ccc(OCCCCN2CCC(c3nc4ccccc4s3)CC2)cc1	i
Cn1cc(CN2CCCC23CCN(c2ccc(C(F)(F)F)cn2)CC3)cc1C#N	28.2µM*
COc1ccc2c(c1)CC/C(=C\c1ccc(Br)cc1)C2=O	i
Cc1noc(C)c1-c1cc2c(cc(-c3ccccc3)n2C)c(-c2ccnn2C)n1	i
O=C(c1cnn2ccccc12)N1CCC(Cc2cccc(CO)c2)C1 (centres undefined)	28.2µM*
Cc1c(-c2ccccc2F)[nH]c2ccc(CNC(=O)CCc3cnccn3)cc12	12.6µM*
COc1ccc(-c2noc(C(=O)NC3CC3)c2[C@H](C)O)cc1	i
Cc1ncc(-c2ccc(S(=O)(=O)Nc3ccc(C)c(F)c3)cc2)o1	i
O=C(CCn1nc(-c2ccccc2)c2ccccc2c1=O)Nc1ccc(Br)cc1	i
Cc1ccc(-c2cc(N3CCCN(C(=O)CCc4ccccc4)CC3)n[nH]2)cc1C	15.8µM*
CCc1ccc(NC(=O)Cn2ccn3nc(-c4ccccc4)c(CO)c3c2=O)cc1	i
O=C(c1ccc2c(c1)OCO2)N1C[C@@H](CO)[C@H](c2ccccn2)C1	i
CN(Cc1ccc2c(c1)CCO2)C1CCc2nn(CC3CC3)c(=O)n2CC1 (centres undefined)	i
CCCCC(=O)Nc1cccc(-c2nc3cc(C)ccc3o2)c1	i
